Mot1-301 SUMO: yeast Mot1-301 growth rescue at high temperature, primary screen, SUMOylation pathway inhibitor project, S. cerevisiae, ATP luminescence, 38.5C; S. cerevisiae Mot1-301 growth rescue; percent above DMSO median, 100 means doubled; AID 2716, 2010; actives 1% (n = 320,000); growth rescue, % at 18.8 µM;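 active means every valid replicate shows activation above 250% relative to neutral control wells; inactive means the rest, any valid replicate at or below 250%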;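 further: OY570 slx delta 5 strain wells were the positive control but not used for scaling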
NTR1 agonist: agonists of human NTR1, primary screen, imaging, U2OS cells, beta-arrestin-GFP, high content | Neurotensin receptor type 1 (Homo sapiens), P30989 | actives 0.17% (n = 330,000) | NTR1-U2OS beta-arrestin-GFP spot imaging, agonist mode | activation, % at 20 µM | AID 493036, 2011;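 active means activation at or above 40% of the spot to cytoplasm intensity ratio, with at least 20 cells analyzed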;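 further: 0% = DMSO without peptide and 100% = 100 nM NTR1 peptide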
Target sequence (P30989 whole entry, looked up): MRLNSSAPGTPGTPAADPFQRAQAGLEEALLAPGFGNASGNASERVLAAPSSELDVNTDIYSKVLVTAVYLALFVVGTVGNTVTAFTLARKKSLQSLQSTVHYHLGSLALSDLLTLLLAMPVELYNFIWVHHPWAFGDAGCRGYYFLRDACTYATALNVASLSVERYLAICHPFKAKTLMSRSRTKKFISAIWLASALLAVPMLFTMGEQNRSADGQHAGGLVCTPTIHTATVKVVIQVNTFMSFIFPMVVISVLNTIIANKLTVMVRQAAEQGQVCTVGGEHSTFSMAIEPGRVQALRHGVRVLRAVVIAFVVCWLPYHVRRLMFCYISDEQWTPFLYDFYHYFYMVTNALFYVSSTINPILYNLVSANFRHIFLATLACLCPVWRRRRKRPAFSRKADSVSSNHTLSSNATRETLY
AHR act: AHR activators, primary screen, cell-based, luminescence, luciferase reporter, human; AHR-responsive luciferase reporter cells; Aryl hydrocarbon receptor (Homo sapiens), P35869; AID 2796, 2010; activation, % at 5 µM; actives 2.5% (n = 320,000); in the data active means activation above about 47%;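 further: 0% = vehicle wells and 100% = reference agonist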
NR3A LBD binder: binders of NR3A ligand-binding domain, primary screen, biophysical, differential scanning fluorimetry, uHTS | Glutamate receptor ionotropic, NMDA 3A (GRIN3A) ligand-binding domain | NR3A LBD differential scanning fluorimetry, Tm shift; 0% = protein alone, 100% = glycine-bound protein | Tm shift relative to glycine control, % at 25 µM | actives 2.5% (n = 340,000) | AID 1259313, 2017;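 active means melting temperature shift of at least 10% of the positive control shift, at one fixed dose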
AI-2 QS mod: Vibrio harveyi AI-2 quorum sensing modulators, primary screen, JMH597 strain, luminescence/OD600 ratio; activity change, % at 7.5 µM; actives 0.4% (n = 300,000); AID 2094, 2009; Vibrio harveyi JMH597 AI-2 luminescence/OD600 ratio, 9 h; stronger effect = lower value; strain lacks LuxN and CqsS sensors; 0 = neutral-control median; in the data active means activity change below about -75%, passing the limit was not always enough;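 further: luminescence divided by OD600 gain over 9 h not by final OD600 alone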
Cardio protect: cardioprotection against H2O2-induced cell death, primary screen, uHTS, H9c2 cells, ATPLite luminescence | H9c2 cardiomyocytes, H2O2 injury protection, 2 h | protection from H2O2 cell death, % at 20 µM | actives 0.63% (n = 360,000);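 active means compounds giving at least 50% protection of heart cells from peroxide-induced death in the single-dose screen, raw or plate-pattern-corrected value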;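 further: 0% = DMSO wells with peroxide and 100% = DMSO wells without peroxide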
* hit, by the source's call; . = no result given. A selection: hits, their analogues and other compounds. The true share with any hit is near 6.2%.

SMILES	Mot1-301 SUMO	NTR1 agonist	AHR act	NR3A LBD binder	AI-2 QS mod	Cardio protect
Oc1ccc(Cl)cc1-c1cc(-c2cccc(Br)c2)n[nH]1	34.6	25.3	30.1	30.6*	14.8	-14.4
O=C(CCNC(=O)C1CCN(S(=O)(=O)c2ccccc2)CC1)Nc1ccccc1	-7.8	1.5	3.8	1.2	-18.7	-3.0
Cc1nc(NC(=O)CSc2nc3cccnc3n2C2CCCCC2)sc1C	3.9	-3.1	19.9	-2.7	21.5	4.1
COc1cccc2cc(-c3nnc(SCC(=O)Nc4nc(C)cs4)n3C)oc12	3.1	-0.9	3.3	-0.2	52.5	68.6*
COCCn1c(SCC(=O)Nc2ccccc2F)nc2c([nH]c3ccccc32)c1=O	9.3	0.8	61.0*	1.7	7.3	-2.4
Cc1ccc(NC(=O)c2nc[nH]c2C(=O)NCCCCNC(=O)c2[nH]cnc2C(=O)Nc2ccc(C)cc2)cc1	3.3	20.0	-0.8	13.4*	.	32.9
COc1ccc(COC(=O)CCc2c[nH]c3ccccc23)cc1F	-10.5	2.1	4.5	-7.3	9.2	-13.2
CCC(=O)c1ccc(OCC(O)CN2CCN(S(=O)(=O)N3CCCCC3)CC2)cc1 (stereo unspecified)	286.1*	-0.5	-0.1	-1.8	19.6	-3.1
Nc1ccc(S(=O)(=O)NN=CC=Cc2ccccc2[N+](=O)[O-])cc1	.	.	.	0.6	.	2.3
Cc1cc(C)c2c(N)c(C(=O)Nc3c(C)n(C)n(-c4ccccc4)c3=O)sc2n1	1.2	0.0	28.3	1.1	2.3	1.4
COc1ccc2nc(NC(=O)CSc3nnc4n3C(C)(C)Cc3ccccc3-4)sc2c1	6.4	7.7	-1.5	10.1*	29.8	-4.7
O=C(CC(=O)N/N=C/c1ccccc1O)NCc1cccnc1	246.3	-0.4	5.1	-3.9	14.5	63.2*
CCCOc1ccc(-c2c(C(=O)N/N=C/c3ccccc3)nnn2-c2nonc2N)cc1	7.5	2.4	1.4	8.6	-12.5	2.6
CC(=O)c1cccc(-c2cnc3c(NC=O)cc(-c4ccc(F)cc4)cn23)c1	.	.	.	.	.	60.9*
Cc1cc(C(=O)Nc2ccc(S(=O)(=O)N3CCOCC3)cc2)ccc1[N+](=O)[O-]	-10.3	-0.1	2.4	30.4*	15.3	0.2
Cc1cc(C(=O)NNS(=O)(=O)c2ccc(C(C)(C)C)cc2)nn1C(C)(C)C	-12.7	0.6	-0.9	0.3	1.9	5.2
O=c1c2ccccc2oc2c1ccc1ccccc12	.	5.6	.	18.1*	.	-11.0
COc1cc(C(=O)Nc2cc(C)ccn2)ccc1OCC(=O)N1CCOCC1	87.3	-0.4	-1.9	-5.2	31.7	6.8
O=C(/C=C/c1ccccc1)NCCSCc1ccc(Cl)cc1	-3.3	-1.3	6.9	11.9*	6.2	-2.2
O=C(COc1coc(CN2CCc3ccccc3C2)cc1=O)Nc1ccc(F)cc1F	2.1	10.7	-1.4	.	18.6	-3.0
Cc1cnc(C(=O)OCC(=O)Nc2c(Cl)cc(Cl)cc2Cl)cn1	14.2	-0.4	-0.9	-0.8	.	-2.8
COc1cc(-c2nnc(-c3cc(OC)c(OC)c(OC)c3)o2)cc(OC)c1OC	5.7	-0.3	2.5	1.0	9.9	65.5*
CC(=O)c1sc(NC(=O)c2ccc(Cl)cc2)nc1C	92.9	2.5	-2.3	-0.5	-2.7	-4.4
COc1ccc(C(=O)N=c2sc3c(C)ccc(OC)c3n2C)cc1	-3.7	5.4	56.2*	-7.4	22.6	-14.0
COc1cccc(C(=O)COc2ccc3c(C)cc(=O)oc3c2)c1	151.0	-0.3	.	0.0	4.4	12.0
SMILES	Mot1-301 SUMO	NTR1 agonist	AHR act	NR3A LBD binder	AI-2 QS mod	Cardio protect
C=C(C)Cn1c(SCC(=O)N/N=C/c2c(O)ccc3ccccc23)nc2ccccc2c1=O	-10.5	3.8	16.8	-2.4	24.5	69.3*
CCN(CC)C(=O)c1[nH]cnc1C(=O)Nc1cccc(C)c1	22.2	0.8	54.0*	-0.5	.	1.7
O=C(N/N=C/c1ccc(-c2cccc([N+](=O)[O-])c2)o1)c1ccccc1O	-5.4	10.5	8.6	19.3*	-0.4	35.4
COc1ccc(S(=O)(=O)Nc2c(C)cc(C)cc2C)c2cccnc12	-6.6	-3.2	-1.9	-1.8	2.6	1.6
CC(=O)NNc1ccc(C(F)(F)F)cc1[N+](=O)[O-]	0.1	1.4	0.2	1.5	9.0	11.5
Cc1sc2nc(CSCC(=O)NC3(C#N)CCCCC3)[nH]c(=O)c2c1C	-7.3	0.0	35.1	-3.0	.	18.1
COC(=O)c1[nH]c2cc(C)ccc2c1NC(=O)CN1CCOCC1	-14.4	-0.8	24.0	-1.5	15.2	0.4
OC(Cn1cnnc1)c1ccccc1 (stereo unspecified)	-7.3	0.2	-0.9	0.8	8.0	6.9
O=C(CN1C(=O)NC2(CCc3ccccc32)C1=O)NCc1cccc(C(F)(F)F)c1 (stereo unspecified)	-1.6	-1.5	6.2	11.2*	.	-1.6
Cn1c(=O)c2sccc2n(Cc2cccc(Br)c2)c1=O	-5.4	0.0	3.1	0.0	1.3	-13.9
CCOC(=O)c1[nH]c2cc(OC)c(OC)cc2c1NC(=O)C(C)N1CCN(Cc2ccccc2)CC1 (stereo unspecified)	1.1	0.8	4.6	-0.4	-4.7	55.5*
COc1cccc(CN(CC2CCCO2)S(=O)(=O)c2ccc(-n3cnnn3)c(OC)c2)c1 (stereo unspecified)	1.2	3.8	0.5	10.1*	7.6	18.6
COc1ccc(/C=N/NC(=O)c2cccc([N+](=O)[O-])c2)cc1O	-11.0	-1.0	8.3	-18.9	34.8	3.7
CC(Sc1ncnc2ccccc12)C(=O)Nc1ccc2c(c1)OCO2 (stereo unspecified)	-15.8	0.8	51.2*	-1.5	3.8	-13.3
O=C(Nc1ccc(Cc2ccncc2)cc1)c1ccco1	264.1	-1.7	7.9	-0.3	-81.9*	-6.8
Cc1cc(S(=O)(=O)c2ccc([N+](=O)[O-])cn2)ccc1Br	379.2*	4.2	-2.7	1.2	30.2	-21.7
CN(C)S(=O)(=O)c1cccc(NC(=S)NNC(=O)c2cc3ccccc3cc2O)c1	0.0	0.5	-5.0	21.9*	.	3.2
CC1(C)Oc2c(ccc(O)c2CN2CCOCC2)C2=C1CCCC2	.	.	.	-3.1	.	-5.0
CC(=O)c1c(C)[nH]c(C(=O)COc2cc(C)cc(C)c2)c1C	-7.9	-3.0	33.3	-1.0	3.0	-8.5
Oc1[nH]c2c(Cl)cc(Cl)cc2c1N=NC(=S)NCC1CCCO1 (stereo unspecified)	152.1	21.6	51.0*	-8.5	7.8	37.4
Cc1ccc(N=Nc2ccc(O)c3ncccc23)cc1	-19.9	.	47.3*	-5.9	26.3	22.9

High-throughput results: PubChem BioAssay, several laboratories
